Measurements from PubChem BioAssay (Tox21).
Results filed as inconclusive are left out. Active and inactive are the calls of the source. Unless noted, calls come from the whole dose curve; as a rule, active = well fitted curve in the direction sought with a large enough effect in the repeat runs; inconclusive = weak or mixed curves; inactive = no such curve, though single readings can be large; an effect the other way counts as inactive or inconclusive.

Experiments:
[1] = qHTS assay to identify small molecule agonists of the sonic hedgehog signaling (Shh) pathway (AID 1259368; calls by dose curve;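 note: NIH/3T3-derived 3T3Gli1-Luc cells carrying a stable Gli1-driven firefly luciferase reporter; series mostly up to about 92 µM; nearly all actives have a fitted effect of over 15% in size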)
Method in brief: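 Quantitative high-throughput format using a Gli1-driven firefly luciferase reporter line derived from NIH/3T3 cells. After a 24 hr compound treatment at 37 C and 5% CO2, luminescence reported Gli1 response element activity.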

[2] = qHTS assay to identify small molecule antagonists of the sonic hedgehog signaling (Shh) pathway (AID 1259369; calls by dose curve; note: nearly all actives have a fitted effect of over 45% in size; note: potency is the fitted concentration of half-maximal effect)
Method in brief: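 Stable Gli1-Luc reporter NIH/3T3 clone; quantitative HTS in stimulated mode with conditioned medium. Luminescence measured after 24hr compound treatment at 37 C.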

[3] = target: Estrogen receptor beta (Homo sapiens) (UniProt Q92731); test: qHTS assay to identify small molecule agonists of the estrogen receptor beta (ER-beta) signaling pathway (AID 1259377; active = well fitted activation curve with a large enough effect in the signal ratio in the repeat runs, not every such curve was filed as active; the % refers to the signal ratio)
Estrogen receptor beta (Homo sapiens), sequence (Q92731 whole entry, looked up): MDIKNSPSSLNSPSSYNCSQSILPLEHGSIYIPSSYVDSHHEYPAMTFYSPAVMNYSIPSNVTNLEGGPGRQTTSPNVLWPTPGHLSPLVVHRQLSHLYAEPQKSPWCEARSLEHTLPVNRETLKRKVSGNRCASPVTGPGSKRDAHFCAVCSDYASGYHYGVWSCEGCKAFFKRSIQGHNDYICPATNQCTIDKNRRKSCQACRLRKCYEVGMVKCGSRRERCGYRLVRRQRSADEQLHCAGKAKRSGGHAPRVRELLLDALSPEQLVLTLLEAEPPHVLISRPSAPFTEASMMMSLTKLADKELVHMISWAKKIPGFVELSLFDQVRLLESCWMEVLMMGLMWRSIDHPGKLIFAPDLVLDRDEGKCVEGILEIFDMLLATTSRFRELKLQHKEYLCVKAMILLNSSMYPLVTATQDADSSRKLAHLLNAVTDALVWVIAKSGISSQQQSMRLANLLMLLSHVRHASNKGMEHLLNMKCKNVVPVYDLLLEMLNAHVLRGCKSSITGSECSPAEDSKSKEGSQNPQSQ
Method in brief: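 ER-beta-UAS-bla HEK293T (GripTite) cells carrying a UAS-driven beta-lactamase reporter, in medium with 2% charcoal-stripped FBS, were exposed to compounds for 16 hr at 37C; LiveBLAzer B/G FRET substrate was then added and fluorescence read after 2 hours at room temperature.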

[4] = qHTS assay to identify small molecule agonists of the androgen receptor (AR) signaling pathway in the presence of an antagonist - cell viability counter screen (AID 1259379);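 note: MDA-kb2 human breast cancer cells carrying an MMTV luciferase reporter; series mostly up to about 92 µM; nearly all actives have a fitted effect of over 25% in size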
Method in brief: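 Nilutamide-containing (3.0uM final) MDA-kb2 cultures, 3,000 cells/well, were treated with compounds across 15 concentrations. After 16 hr at 37C with no CO2, cell viability was determined by CellTiter-Fluor fluorescence in the luciferase assay wells.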

[5] = qHTS assay to identify small molecule agonists of the estrogen receptor beta (ER-beta) signaling pathway - cell viability counter screen (AID 1259380); note: nearly all actives have a fitted effect of over 30% in size
Method in brief: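 Steps: plate ER-beta-UAS-bla HEK293T cells, rest 6 hr; add compounds in DMSO; incubate 16 hr at 37C, 5% CO2; add FRET substrate 2 hr; add CellTiter-Glo, wait 30 min at room temperature; read luminescence.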

[6] = target: Androgen receptor (Homo sapiens) (UniProt P10275); test: qHTS assay to identify small molecule agonists of the androgen receptor (AR) signaling pathway in the presence of an antagonist (AID 1259381; calls by dose curve; note: nearly all actives have a fitted effect of over 15% in size)
Androgen receptor (Homo sapiens), sequence (P10275 whole entry, looked up): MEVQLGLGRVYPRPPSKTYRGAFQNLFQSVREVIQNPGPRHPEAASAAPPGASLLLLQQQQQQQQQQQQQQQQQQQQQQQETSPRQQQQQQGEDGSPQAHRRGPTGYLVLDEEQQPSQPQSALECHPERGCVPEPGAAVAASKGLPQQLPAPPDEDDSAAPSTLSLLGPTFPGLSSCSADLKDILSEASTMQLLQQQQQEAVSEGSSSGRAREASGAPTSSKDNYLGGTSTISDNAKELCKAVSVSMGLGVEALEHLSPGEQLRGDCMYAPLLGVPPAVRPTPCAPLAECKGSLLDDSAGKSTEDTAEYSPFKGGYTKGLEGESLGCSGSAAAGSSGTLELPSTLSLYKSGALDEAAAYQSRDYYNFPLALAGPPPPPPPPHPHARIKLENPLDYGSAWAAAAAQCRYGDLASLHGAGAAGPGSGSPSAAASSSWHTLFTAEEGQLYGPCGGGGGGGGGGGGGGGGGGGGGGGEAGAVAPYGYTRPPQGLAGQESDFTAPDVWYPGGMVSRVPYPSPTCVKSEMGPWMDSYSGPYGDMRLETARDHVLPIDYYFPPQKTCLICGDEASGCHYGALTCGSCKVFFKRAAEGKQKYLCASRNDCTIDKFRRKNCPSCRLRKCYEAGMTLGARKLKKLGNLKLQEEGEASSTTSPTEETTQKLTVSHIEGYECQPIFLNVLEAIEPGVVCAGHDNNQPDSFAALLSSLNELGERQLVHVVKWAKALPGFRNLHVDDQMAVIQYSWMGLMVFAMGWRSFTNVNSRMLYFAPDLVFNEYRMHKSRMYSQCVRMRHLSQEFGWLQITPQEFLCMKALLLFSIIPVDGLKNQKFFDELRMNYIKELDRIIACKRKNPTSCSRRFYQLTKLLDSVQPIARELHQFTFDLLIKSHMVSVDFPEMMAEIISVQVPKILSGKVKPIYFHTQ
Method in brief: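 Reporter-gene luminescence from MDA-kb2 cells exposed 16hr at 37C (0% CO2) to 15-point compound titrations with 3.0uM final nilutamide as AR antagonist.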

[7] = qHTS assay to identify small molecule antagonists of the estrogen receptor beta (ER-beta) signaling pathway - cell viability counter screen (AID 1259382); note: series mostly up to about 92 µM; nearly all actives have a fitted effect of over 55% in size
Method in brief: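 Viability is scored by CellTiter-Glo luminescence (30 min, room temperature) in ER-beta-UAS-bla HEK293T wells already read for reporter fluorescence. Compound exposure lasts 16 hr at 37C alongside 1nM 17-beta-estradiol in charcoal-stripped serum medium.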

[8] = target: Estrogen receptor (Homo sapiens) (UniProt P03372); test: qHTS assay to identify small molecule agonists of the estrogen receptor alpha (ER-alpha) signaling pathway in the presence of an antagonist (AID 1259383; calls by dose curve; note: top concentration of the series differs between compounds; nearly all actives have a fitted effect of over 15% in size)
Estrogen receptor (Homo sapiens), sequence (P03372 whole entry, looked up): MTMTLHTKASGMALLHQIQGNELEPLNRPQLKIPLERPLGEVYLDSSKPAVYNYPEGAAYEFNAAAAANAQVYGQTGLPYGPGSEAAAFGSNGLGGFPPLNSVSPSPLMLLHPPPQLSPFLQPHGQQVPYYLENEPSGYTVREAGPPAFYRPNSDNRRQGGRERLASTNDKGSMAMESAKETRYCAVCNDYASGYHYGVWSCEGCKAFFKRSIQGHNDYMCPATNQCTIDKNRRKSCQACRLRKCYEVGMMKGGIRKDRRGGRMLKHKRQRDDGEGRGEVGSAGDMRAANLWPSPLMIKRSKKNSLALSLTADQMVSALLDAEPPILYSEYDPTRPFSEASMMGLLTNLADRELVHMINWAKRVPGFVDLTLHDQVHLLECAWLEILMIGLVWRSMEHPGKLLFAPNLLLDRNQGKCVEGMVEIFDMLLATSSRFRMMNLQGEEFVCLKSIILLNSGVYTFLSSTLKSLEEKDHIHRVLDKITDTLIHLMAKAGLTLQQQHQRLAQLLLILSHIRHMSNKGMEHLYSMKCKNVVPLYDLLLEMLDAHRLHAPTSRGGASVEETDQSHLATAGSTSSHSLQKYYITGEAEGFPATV
Method in brief: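 Readout was ERE-driven luciferase luminescence in VM7Luc4E2 cells, which express full-length ER-alpha endogenously. Compounds were tested at 15 concentrations for 22hr alongside 10.0nM ICI-182,780 (final concentration).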

[9] = qHTS assay to identify small molecule agonists or antagonists of the thyroid stimulating hormone receptor (TSHR) signaling pathway - wild type cell line counter screen (AID 1259384; calls by dose curve)
Method in brief: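 Wild-type Hek293 cells, 800/well, 18 h at 37C, then compound with Ro20-1724 for 30 min RT. cAMP by HTRF (cAMP-d2/anti-cAMP cryptate), 1 h RT, fluorescence read. 15 concentrations, triplicates.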

[10] = target: Thyrotropin receptor (Homo sapiens) (UniProt P16473); test: qHTS assay to identify small molecule antagonists of the thyroid stimulating hormone receptor (TSHR) signaling pathway (AID 1259385; calls by dose curve; note: nearly all actives have a fitted effect of over 20% in size)
Thyrotropin receptor (Homo sapiens), sequence (P16473 whole entry, looked up): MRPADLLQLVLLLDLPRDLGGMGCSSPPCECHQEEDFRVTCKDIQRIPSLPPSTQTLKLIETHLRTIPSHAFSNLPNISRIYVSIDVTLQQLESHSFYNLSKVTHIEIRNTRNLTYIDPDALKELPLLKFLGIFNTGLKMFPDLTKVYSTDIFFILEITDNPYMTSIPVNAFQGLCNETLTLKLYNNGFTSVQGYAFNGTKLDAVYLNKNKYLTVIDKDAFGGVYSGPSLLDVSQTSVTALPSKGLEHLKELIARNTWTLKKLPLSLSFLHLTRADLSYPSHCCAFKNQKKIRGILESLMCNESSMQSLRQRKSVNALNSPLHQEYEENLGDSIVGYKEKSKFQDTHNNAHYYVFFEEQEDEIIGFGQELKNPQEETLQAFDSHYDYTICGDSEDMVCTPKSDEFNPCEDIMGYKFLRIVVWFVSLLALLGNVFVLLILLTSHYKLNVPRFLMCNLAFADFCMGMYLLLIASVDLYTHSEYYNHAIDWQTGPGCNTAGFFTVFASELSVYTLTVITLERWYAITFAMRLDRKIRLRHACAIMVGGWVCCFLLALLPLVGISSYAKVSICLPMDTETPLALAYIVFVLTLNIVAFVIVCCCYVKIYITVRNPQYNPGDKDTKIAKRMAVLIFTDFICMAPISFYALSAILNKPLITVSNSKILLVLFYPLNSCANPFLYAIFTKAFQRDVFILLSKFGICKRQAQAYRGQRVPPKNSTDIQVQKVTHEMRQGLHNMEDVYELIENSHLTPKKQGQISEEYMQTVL
Method in brief: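 TSHR-HEK293 cells (800/well) plated 18 h, then compounds with Ro20-1724 and TSH at 1.5 ng/mL final, 30 min at room temperature. cAMP quantified by HTRF (cAMP-d2/anti-cAMP-cryptate, 1 h); 15 concentrations in triplicate.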

[11] = qHTS assay to identify small molecule agonists of the estrogen receptor alpha (ER-alpha) signaling pathway in the presence of an antagonist - cell viability counter screen (AID 1259386);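 note: series mostly up to about 92 µM; cells exposed to compounds for 22 h at 37 °C before the viability read; nearly all actives have a fitted effect of over 30% in size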
Method in brief: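 In this counter screen, compound effects on VM7Luc4E2 viability were tested in the presence of the antagonist ICI-182,780 at 10.0nM final. Compounds were dosed at 15 concentrations, exposure lasted 22hr, and the CellTiter-Fluor signal was read.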

[12] = target: Progesterone receptor (Homo sapiens) (UniProt P06401); test: qHTS assay to identify small molecule agonists of the progesterone receptor (PR) signaling pathway (AID 1346784; calls by dose curve; note: nearly all actives have a fitted effect of over 30% in size)
Progesterone receptor (Homo sapiens), sequence (P06401 whole entry, looked up): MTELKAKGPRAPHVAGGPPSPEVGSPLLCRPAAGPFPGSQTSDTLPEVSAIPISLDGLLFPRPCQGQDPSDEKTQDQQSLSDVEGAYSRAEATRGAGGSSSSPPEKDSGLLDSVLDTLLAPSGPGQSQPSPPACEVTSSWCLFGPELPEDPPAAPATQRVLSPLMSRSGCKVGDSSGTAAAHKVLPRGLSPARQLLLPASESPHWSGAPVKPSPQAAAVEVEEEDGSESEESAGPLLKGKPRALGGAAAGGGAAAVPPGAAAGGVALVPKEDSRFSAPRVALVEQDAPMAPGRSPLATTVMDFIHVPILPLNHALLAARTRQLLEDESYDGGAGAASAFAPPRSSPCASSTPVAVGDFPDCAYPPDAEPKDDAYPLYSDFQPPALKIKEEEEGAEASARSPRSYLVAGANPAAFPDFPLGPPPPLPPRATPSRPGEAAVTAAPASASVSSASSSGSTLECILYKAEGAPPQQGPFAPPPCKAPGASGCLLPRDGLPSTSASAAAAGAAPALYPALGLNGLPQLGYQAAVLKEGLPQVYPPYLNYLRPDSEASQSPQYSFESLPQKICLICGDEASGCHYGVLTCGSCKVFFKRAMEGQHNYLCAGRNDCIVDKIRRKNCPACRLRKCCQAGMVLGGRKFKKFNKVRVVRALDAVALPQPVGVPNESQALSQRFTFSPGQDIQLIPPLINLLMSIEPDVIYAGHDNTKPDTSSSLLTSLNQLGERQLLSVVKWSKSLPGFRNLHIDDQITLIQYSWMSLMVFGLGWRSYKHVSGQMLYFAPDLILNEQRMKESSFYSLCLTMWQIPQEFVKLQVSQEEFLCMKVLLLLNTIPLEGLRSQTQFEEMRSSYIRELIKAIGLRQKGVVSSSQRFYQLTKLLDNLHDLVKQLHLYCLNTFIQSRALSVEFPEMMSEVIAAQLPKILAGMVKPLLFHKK
Method in brief: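 PR-UAS-bla HEK 293T cells carrying a UAS-driven beta-lactamase reporter were seeded in medium with 2% charcoal-stripped FBS, preincubated 6 hr at 37C, then exposed to compounds in DMSO for 16 hr; agonism was read by LiveBLAzer B/G FRET fluorescence.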

[13] = target: Progesterone receptor (Homo sapiens) (UniProt P06401); test: qHTS assay to identify small molecule antagonists of the progesterone receptor (PR) signaling pathway (AID 1346795; active = well fitted inhibition curve with a large enough effect in the signal ratio in the repeat runs, not every such curve was filed as active; the % refers to the signal ratio)
Method in brief: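 PR-UAS-bla HEK293T cells carrying a UAS-driven beta-lactamase reporter were plated in medium with 2% charcoal-stripped FBS and rested 6 hr at 37C. Compounds were added with 1 nM R5020 (final) for 16 hr, then FRET substrate loaded 2 hr at room temperature.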

[14] = qHTS assay to identify small molecule antagonists of the progesterone receptor (PR) signaling pathway - cell viability counter screen (AID 1346798); note: series mostly up to about 92 µM; nearly all actives have a fitted effect of over 50% in size
Method in brief: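 PR-UAS-bla HEK293T cells in medium with 2% charcoal-stripped FBS were treated with compounds plus R5020 for 16 hr at 37C. Cell viability was then read by CellTiter-Glo luminescence after 30 min at room temperature in the same wells.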

[15] = qHTS assay to identify small molecule antagonists of the TGF-beta/Smad signaling pathway - cell viability counter screen (AID 1346824); note: nearly all actives have a fitted effect of over 50% in size
Method in brief: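 SBE-bla HEK 293T cells, incubated overnight, then compound plus 0.25 ng/mL TGF-beta1 (stock added) for 5 hr at 37 C. Viability was read in the same wells by CellTiter-Glo luminescence after 30 min at room temperature.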

[16] = qHTS assay to identify small molecule agonists of the TGF-beta/Smad signaling pathway - cell viability counter screen (AID 1346829); note: top concentration of the series differs between compounds; nearly all actives have a fitted effect of over 45% in size
Method in brief: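 HEK 293T SBE-bla line, 5 hr compound exposure at 37 C, multiplexed CellTiter-Glo viability read by luminescence.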

[17] = qHTS assay to identify small molecule agonists of the TGF-beta/Smad signaling pathway (AID 1346859; active = well fitted activation curve with a large enough effect in the signal ratio in the repeat runs, not every such curve was filed as active; the % refers to the signal ratio; note: series mostly up to about 77 µM)
Method in brief: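 HEK 293T cells stably carrying a beta-lactamase reporter driven by the Smad binding element were seeded overnight, exposed to DMSO-dissolved compounds for 5 hr at 37 C, 5% CO2, then loaded with FRET substrate for 2 hr at room temperature.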

[18] = qHTS assay to identify small molecule agonists of the progesterone receptor (PR) signaling pathway - cell viability counter screen (AID 1346799; calls by dose curve; note: nearly all actives have a fitted effect of over 45% in size)
Method in brief: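 PR-UAS-bla HEK293T cells, 3,000 per well in medium with 2% charcoal-stripped FBS, were preincubated 6 hr at 37C, then exposed to compounds for 16 hr; viability was read as CellTiter-Glo luminescence after 30 min at room temperature.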

[19] = target: Thyrotropin-releasing hormone receptor (Homo sapiens) (UniProt P34981); test: qHTS assay to identify small molecule antagonists of the thyrotropin-releasing hormone receptor (TRHR) signaling pathway (AID 1346877; active = well fitted inhibition curve with a large enough effect in the repeat runs, not every such curve was filed as active; note: series mostly up to about 51 µM)
Thyrotropin-releasing hormone receptor (Homo sapiens), sequence (P34981 whole entry, looked up): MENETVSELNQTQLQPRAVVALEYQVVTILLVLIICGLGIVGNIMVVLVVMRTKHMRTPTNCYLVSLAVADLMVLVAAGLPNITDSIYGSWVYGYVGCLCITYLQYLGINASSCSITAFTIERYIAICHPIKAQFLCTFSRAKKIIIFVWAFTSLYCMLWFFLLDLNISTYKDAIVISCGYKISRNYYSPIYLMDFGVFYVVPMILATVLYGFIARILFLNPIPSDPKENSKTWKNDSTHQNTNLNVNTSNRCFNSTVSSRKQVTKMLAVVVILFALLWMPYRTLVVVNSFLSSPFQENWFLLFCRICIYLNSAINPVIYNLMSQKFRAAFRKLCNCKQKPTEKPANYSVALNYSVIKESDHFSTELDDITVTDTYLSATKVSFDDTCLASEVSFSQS
Method in brief: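 Kinetic fluorescence (3 min, 1 s resolution) following stimulation with TRH at 1 nM final; HEK293 cells bearing human TRHR; 5 min compound preincubation at RT; concentration-response over 15 points, triplicates.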

[20] = target: Estrogen receptor beta (Homo sapiens) (UniProt Q92731); test: qHTS assay to identify small molecule antagonists of the estrogen receptor beta (ER-beta) signaling pathway (AID 1259378; active = well fitted inhibition curve with a large enough effect in the signal ratio in the repeat runs, not every such curve was filed as active; the % refers to the signal ratio)
Method in brief: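 ER-beta-UAS-bla HEK293T cells in 2% charcoal-stripped FBS medium treated with compound plus 1nM final 17-beta-estradiol for 16 hr at 37C. Beta-lactamase reporter read by FRET substrate fluorescence after 2 hours at room temperature.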
% is set by controls: 0 for no effect and ±100 for the full control effect.

Oc1cn2c(n1)Nc1ccc(Cl)c(Cl)c1C2
inactive: activity change [1] -0.534% [at 18.9 µM] | activity change, negative = inhibition [2] -20% [at 19 µM] | activation [3] -3.28% [at 19 µM] | activity change, negative = cytotoxicity [4] 0.214% [at 19 µM] | activity change, negative = cytotoxicity [5] 8.72% [at 19 µM] | activation [6] 1.01% [at 19 µM] | activity change, negative = cytotoxicity [7] 4.54% [at 19 µM] | activation [8] -1.28% [at 19 µM] | cAMP activity change [9] -0.126% [at 18.9 µM] | activity change, negative = inhibition [10] -0.393% [at 19 µM] | activity change, negative = cytotoxicity [11] 5.64% [at 19 µM] | activation [12] -0.586% [at 19 µM] | activity change, negative = inhibition [13] 2.35% [at 18.9 µM] | activity change, negative = cytotoxicity [14] 6.36% [at 18.9 µM] | viability change, negative = cytotoxic [15] 8.57% [at 15.8 µM] | activity change, negative = cytotoxicity [16] -0.153% [at 15.8 µM] | activation [17] -0.288% [at 15.8 µM]

CC/C=C\CC1=C(C)CCC1=O
inactive: outcome [1] | Potency [2] | Potency [3] | Potency [4] | Potency [5] | Potency [6] | outcome [7] | outcome [9] | outcome [10] | Potency [11] | Potency [12] | Potency [13] | Potency [14] | Potency [18] | outcome [15] | outcome [16] | outcome [17] | outcome [19]

CCCCC(CC)COCCO (stereo unspecified)
inactive: outcome [1] | Potency [2] | Potency [3] | Potency [4] | Potency [5] | outcome [7] | outcome [8] | outcome [10] | Potency [11] | Potency [12] | Potency [13] | Potency [14] | Potency [18] | outcome [15] | outcome [16] | outcome [17] | outcome [19]

OCCC(F)(F)C(F)(F)C(F)(F)C(F)(F)C(F)(F)C(F)(F)C(F)(F)C(F)(F)F
inactive: outcome [1] | Potency [2] | Potency [3] | Potency [4] | Potency [5] | Potency [6] | outcome [7] | outcome [8] | Potency [11] | Potency [12] | Potency [13] | Potency [14] | Potency [18] | outcome [15] | outcome [16] | outcome [17] | outcome [19]

CCCCNC1CC(C)(C)NC(C)(C)C1
inactive: outcome [1] | Potency [2] | Potency [3] | outcome [20] | Potency [5] | outcome [7] | outcome [8] | outcome [9] | outcome [10] | Potency [11] | Potency [12] | Potency [13] | Potency [14] | outcome [15] | outcome [16] | outcome [17] | outcome [19]

CC[C@H](C)C(=O)O[C@H]1C[C@H](O)C=C2C=C[C@H](C)[C@H](CC[C@@H](O)C[C@@H](O)CC(=O)O)[C@H]21
inactive: outcome [1] | Potency [2] | Potency [3] | Potency [4] | Potency [5] | outcome [7] | outcome [8] | Potency [12] | Potency [13] | Potency [14] | Potency [18] | outcome [15] | outcome [16] | outcome [17]

Cc1ccccc1C(=O)Nc1ccc(C(=O)N2CCCC(N(C)C)c3ccccc32)cc1 (stereo unspecified)
active: Potency [2] 15 µM
inactive: outcome [1] | Potency [3] | outcome [20] | Potency [4] | outcome [8] | outcome [9] | Potency [11] | Potency [12] | Potency [13] | Potency [14] | Potency [18] | outcome [15] | outcome [16] | outcome [17] | outcome [19]
